About 2,700 (4%) of roughly 68,000 compounds showed an effect of 50% or more. The sample holds strong results, similar compounds and a random draw of the others, so the mix is not that of the screen.

This note sets out measurements from ChEMBL document CHEMBL4513216, “Probing the Open Global Health Chemical Diversity Library for Multistage-Active Starting Points for Next-Generation Antimalarials” (ACS Infect Dis, 2020).

The subject of the assay is Plasmodium berghei. In words: Screen against P. berghei liver stage (PbLuc), transformed with Luciferase, at 2uM. The assay is classed as functional, HepG2. Conditions: tested at 2 uM.
Regarding `COCc1cncc2c1CCN(C(=O)c1ccoc1C)C2`, the INHIBITION amounted to 34.02%.
The value for `CN(C)c1ccc(NC(=O)NCc2ccccn2)cn1` was 17.39%.
The value for `CCN1C[C@H]2CCN(C(C)=O)CC[C@H]2S1(=O)=O` was 59.49%; that for `Cc1ccncc1NC(=O)C1CSc2ncc(C)c(=O)n2C1` (configuration not stated) was 13.95%.
In the case of `CN(C)CC(=O)N1CCCC2(CCC(=O)N(CCc3c[nH]cn3)C2)C1` (configuration not stated) it was 38.93%.
Turning to `COC(=O)[C@@H]1C[C@H](NC(=O)c2cc(=O)[nH]c3ccc(C)cc23)CN1C`, the INHIBITION is 76.07%.
In the case of `Cc1cc(C)nc(N2CCC(Cn3cc(C(N)=O)cn3)CC2)n1` it was 0.93%; in that of `Cc1cc(NC(=O)N2CCOC(C(N)=O)C2)ccc1Br` (configuration not stated), 29.89%; in that of `Cc1ccoc1C(=O)N1C[C@@H](OCC2CC2)[C@H]2OCCC[C@H]21`, 8.25%.
The value for `C=C(C)CN(CC)Cc1nc(CC)no1` was 29.39%; that for `COc1c(C2CCCN2C(=O)CCNc2ncccn2)c(C)nn1C` (configuration not stated) was 6.89%.
The value for `CCCN1C[C@@H]2CC[C@H]1CN(Cc1ccc(Cn3cccn3)cc1)C2` was 75.43%; that for `c1cnn(CC2CN(CCCOc3ccc4c(c3)OCO4)CCO2)c1` (configuration not stated) was -14.46%.
Take `COc1cccc(F)c1-c1nc2c([nH]1)c(C1CC1)nn2C`: the INHIBITION was 21.14%.
Turning to `Cc1ccc2nc(C3CCN(CC4CC4)CC3)nn2c1`, the INHIBITION is listed as 28.95%.
`CC(CNC(=O)c1cc(Cl)ccc1F)N1CCCC1` (configuration not stated): the INHIBITION is 50.94%.
The value for `CCC(CNS(C)(=O)=O)Oc1ccccc1F` (configuration not stated) was 14.69%.
In the case of `Cc1noc(CNC(=O)[C@@H](C)NC(=O)OC(C)(C)C)n1` it was -29.78%; in that of `Cc1cc(NC(=O)CNC2CCc3ncnn3C2)no1` (configuration not stated), 8.42%; in that of `COc1ccc(COCC(O)CNC(=O)c2ccc(C)c(F)c2)cc1` (configuration not stated), -7.11%.
Turning to `Fc1ccc(CN2CCO[C@H]3[C@H](OCc4ccncc4)CC[C@@H]32)cc1`, the INHIBITION is 4.54%.
With `O=C(Cc1ccco1)N1C[C@H]2CCC[C@@]2(COc2cccnc2)C1`, the INHIBITION is reported as -75.76%.
The value for `O=C(c1cnc(-c2cccs2)s1)N1CCCN2CCCC2C1` (configuration not stated) was -38.96%; that for `CCO[C@H]1CCN(S(=O)(=O)c2cn(C)cn2)[C@H]1Cc1ccccc1` was -40.45%; that for `Fc1ccc2c(c1)nc1n2[C@@H](CNCc2nccs2)COC1` was 61.42%.
The value for `CC(C)c1noc(CNc2ccc(OC(F)F)cc2OC(F)F)n1` was -70.61%; that for `CN1C(=O)CCC12CCN(S(=O)(=O)c1ccccc1)CC2` was 46.32%; that for `Cc1cc(C(=O)NCC2COCc3c(C)nnn3C2)no1` (configuration not stated) was 14.39%.
For the compound `Cn1cc(C(=O)NC[C@@H]2OC[C@H]3CN(Cc4ccco4)CC[C@H]32)cn1`, the INHIBITION is recorded as -33.95%.
In the case of `CC(C)(N)c1cn(C2CCN(C(=O)CCC3CCCCC3)CC2)nn1` it was 20.08%.
The value for `Clc1ccc(COCC2CCN(Cc3ccccn3)CC2)cc1` was -7.16%; that for `COC(=O)c1cccc2nc([C@H]3CCN(CC(C)C)C3)oc12` was 53.46%; that for `C=C(C)Cn1nc(C)c(CN2CCN(C3CCCCC3)C(=O)C2)c1C` was -17.01%.
The value for `O=C1CO[C@@H]2CN(S(=O)(=O)c3ccccc3)C[C@H]2N1CC1CC1` was -30.12%.
As for `O=C(NCCNc1cnccn1)N1CCCC1`, the INHIBITION was -12.31%.
Take `COCC1N(C(=O)c2ccco2)C2CCC1(O)CC2` (configuration not stated): the INHIBITION is recorded as 3.88%.
For `Cc1c(C(=O)N2CC(C)(C)C2(C)C)nnn1-c1cccc2cnccc12`, the INHIBITION amounted to -107.15%.
With `O=C(NCC1OCCc2cn(CC3CCOCC3)nc21)c1ccncc1` (configuration not stated), the INHIBITION was determined as 56.71%.
In the case of `O=C(c1ccoc1)N1CCCC2(CCC(=O)N2Cc2ccncc2)C1` (configuration not stated) it was 3.56%; in that of `COC(=O)[C@H](C)NC(=O)Cc1c(C)nc2c(c1C)c(=O)[nH]n2C`, -7.03%; in that of `COc1ncc(C(=O)NCc2ccc(Br)cc2)cn1`, 18.8%.
In the case of `CCN1C(=O)C(C#N)=C(C)/C(=C/C2=Cc3ccccc3OC2)C1=O` it was 45.67%; in that of `CN(Cc1ccco1)[C@@H]1CN(Cc2ccoc2)C[C@@H]2CCCO[C@@H]21`, -11.13%.
The value for `NCc1cn(CC2CCCN(C(=O)CC3=CCCCC3)C2)nn1` (configuration not stated) was 16.72%; that for `CCOCCCNc1ncc(-c2cccc(F)c2)c(-c2nccn2C)n1` was 55.72%.
As for `CCc1nccn1CCC(=O)N1CC(=O)N(c2ccccc2C)CC1C` (configuration not stated), the INHIBITION is listed as 26.21%.
In the case of `O=C(CN1CCCC(c2ncc[nH]2)C1)NCCCN1CCCCCC1=O` (configuration not stated), the INHIBITION was determined as -21.61%.
The value for `O=C1COC2(CCN(Cc3cccnc3)CC2)CN1` was 11.87%; that for `CSc1ccc(CNc2ccccc2CN2CCC(O)CC2)cc1` was 50.03%; that for `COc1cc2cc(C)c(SCCN3CCCCC3)nc2cc1OC` was 11.74%.
In the case of `CC[C@@H]1N(Cc2ccncc2)CCC[C@]12CCC(=O)N2CCOC` it was 28.86%; in that of `Cc1ccc(C(C(=O)N(C)CCc2cn[nH]c2)N(C)C)cc1` (configuration not stated), 69.67%.
The value for `COCCn1cnc(-c2nc(C(=O)N3CCOCC3)c3ccccn23)c1` was 11.37%; that for `CCC(CC)n1nc(C)cc1NC(=O)C1CCOC1` (configuration not stated) was -3.87%; that for `CC(Cn1ccnc1)NC(=O)N1CCN(Cc2cccnc2)CC1` (configuration not stated) was -36.13%.
With `CC(C)NC(=O)C1CCc2nnc(C(C)(C)C)n21` (configuration not stated), the INHIBITION is reported as 12.84%.
In the case of `CNc1cccc(C2CCCN(C(=O)c3cncs3)C2)n1` (configuration not stated) it was -33.77%; in that of `Cn1ccnc1CN1CCC(CNS(=O)(=O)c2cccnc2)C1` (configuration not stated), -43.75%.
The value for `COCCN1C[C@@H]2CCCO[C@@H]2[C@H](N(C)Cc2ccco2)C1` was 45.82%; that for `Cc1nc(CCNC(=O)NCc2ccc(N(C)C)nc2)cs1` was -16.42%.
In the case of `Cc1nc(CN2CCCC(NCc3ccsc3)C2)no1` (configuration not stated) it was 20.28%; in that of `O=C(Nc1cc(F)ccc1OCC1CCCO1)NC1CC1` (configuration not stated), 56.62%.
With `CCCc1cc(CN(C)C2CSCCSC2)n[nH]1`, the INHIBITION turned out to be -71.03%.
The value for `CCN1C(=O)C(c2ccccc2)CC12CCN(Cc1cccnc1)CC2` (configuration not stated) was 52.36%; that for `COc1cccc(OCC2CCCN(C(=O)CCCn3cccn3)C2)c1` (configuration not stated) was 31.51%; that for `O=C(NCC(=O)N1CCN(c2ccccc2)CC1)c1sccc1C1CC1` was -31.42%.
In the case of `Cc1nnc2n1CCN(CCOc1ccccc1)C2` it was -55.52%; in that of `Cc1nc2c(c(N(C)Cc3ccccc3-n3cccn3)n1)CCNCC2`, -19.21%.
In the case of `COc1cccc(-n2nnc(C(=O)N3CCCCCC3)c2C)c1`, the INHIBITION came out at 30.05%.
In the case of `CN(C)c1ccc(C(=O)N2CCCC(n3cccn3)C2)nn1` (configuration not stated) it was 37.68%.
The value for `CC(C)(C)C(=O)NCCC(=O)N1CCC(Nc2cccnn2)CC1` was -27.69%; that for `C=c1ccoc1=C1NN=C(CNCCn2cccn2)O1` was 58.49%.
The value for `Cc1cnc(CN(C)C2CCN(CCCc3cnn(C)c3)C2)o1` (configuration not stated) was 8.42%; that for `CCN(CC)C(CNC(=O)c1cccnc1-n1cncn1)c1ccsc1` (configuration not stated) was 28.81%; that for `c1ccc([C@@H]2CN(Cc3ccncc3)C[C@H]2c2cc[nH]n2)cc1` was 48.22%.
For the compound `CC(C)N1[C@H](Cn2cncn2)C[C@@H]2CN(Cc3cccs3)CC[C@@H]21`, the INHIBITION is 13.25%.
In the case of `CCc1cccc(N2CCC(NC(=O)C3CCCO3)CC2)c1` (configuration not stated) it was 22.53%; in that of `O=c1c2cnc(N3CCCCC3)nc2ccn1Cc1ccco1`, -77.67%.
In the case of `Cc1nn(C)c(C)c1Cc1nc(N(C)C)no1` it was 20.71%.
The value for `CCOCC(O)CN1CCN(C(=O)c2ccncc2)CC1` (configuration not stated) was 69.01%.
For `O=C(CC1CCCC1)NCCS(=O)(=O)N1CCN(c2ccccn2)CC1`, the INHIBITION stood at -40%.
The value for `CCS(=O)(=O)N1CC[C@H]2C(=O)N(Cc3cccnc3)CCO[C@H]2C1` was 58.52%.
The value for `COCCN1C(=O)c2ccc(C(=O)NCCc3c[nH]cn3)cc2C1=O` was 34.59%; that for `O=C(NC1CC1)C1CCN(c2nc3nc[nH]c(=O)c3s2)CC1` was 20.16%; that for `O=C(CC1COCCN1)N1CCC(N2CCc3ccccc3C2)CC1` (configuration not stated) was -3.38%.
The value for `CN1CCCC2(CCN(S(=O)(=O)c3c(Cl)nc4sccn34)C2)C1=O` (configuration not stated) was 66.11%.
With `COc1ccnc(N2CCN(Cc3ncc(C(C)(C)C)o3)CC2)n1`, the INHIBITION is reported as 2.67%.
In the case of `CNC(=O)c1cc2c(nc1NC(C)C)CCN(C(=O)NC(C)C)CC2` it was 54.06%; in that of `CC(C)[C@@H]1CN(Cc2cnc(C3CCCCC3)nc2)C[C@H]1N(C)C`, -1.57%; in that of `CCn1ccnc1CN1CCN(CC(O)CN2CCOCC2)CC1` (configuration not stated), 38.68%.
The value for `CC1CCCN(Cc2csc(-c3ncccn3)n2)CC1` (configuration not stated) was 53.03%; that for `CCOc1ncccc1NC(=O)N1CCN(c2cccc(C)c2C)CC1` was 30.91%.
On to `COc1cc(CNC(C)c2cccc(Cl)c2)cc(OC)c1OC` (configuration not stated), for which the INHIBITION amounted to 27.88%.
As for `CCc1nnc2n1CCN(Cc1nc(-c3ccoc3)no1)C2`, the INHIBITION was 73.05%.
The value for `O=C(NCCn1cccc1)c1c(O)cc(F)cc1F` was -5.53%; that for `O=C(Nc1ccc(N2CCOCC2)nc1)N1CCc2sccc2C1` was 57.59%; that for `COCCNC(=O)[C@@]12CCO[C@@H]1CCN(Cc1cc(C)on1)C2` was 10.43%.
Regarding `COCC(=O)N1CCn2c(CN3CCN(C)CC3)cnc2C1`, the INHIBITION is -11.88%.
The value for `COCCCN(C)Cc1nc2c(cnn2C)c(=O)[nH]1` was -135.87%; that for `CNC(=O)CNC1CC2(CCN(c3ncccn3)CC2)c2ccccc21` (configuration not stated) was 70.75%; that for `COc1ccc(Cl)cc1CC(=O)NS(=O)(=O)c1ccc(C(N)=O)cc1` was 58.96%.
In the case of `Cc1nc(CN2CCCC(N(C)Cc3nnc(C4CC4)o3)C2)no1` (configuration not stated) it was -10.47%; in that of `O=C(c1nn(-c2ccccc2F)cc1O)N1CCCCC1`, -10.64%.
The value for `COc1ncccc1CNCc1c(C)nn(C)c1N(C)C` was 11.2%; that for `CN(C)C(CNCc1nc(-c2ccsc2)no1)c1ccsc1` (configuration not stated) was 6.82%.
Take `CCCSc1ccccc1NC(=O)N1CCN(C(=O)c2ccc[nH]2)CC1`: the INHIBITION amounted to 65.76%.
The value for `Cc1nc(CNC(=O)NCCc2ccc(N(C)C)cc2)cs1` was 12.88%.
